This is an account of results in PubChem BioAssay (NCATS).

Values joined by “and” are separate entries in the source; they are usually repeats but may differ in a detail not shown here. Equal entries are not always repeated. Results filed as inconclusive are left out. Active and inactive are the calls of the source. The call rests on the fitted dose curve; in most records, active means well fitted inhibition curve with a large enough effect; inconclusive means small, poorly fitted or top-dose-only effect; inactive means flat fitted curve, though single readings scatter.
Potency means the concentration at half of the fitted maximal effect.

The experiment can be described thus: Primary qHTS for inhibitors of nuclear receptor binding SET domain protein 2 (NSD2) in an isogenic RCH-ACV NSD2 p.E1099K mutant (9B) (AID 1645876). Further: nearly all actives have a fitted effect of over 70% in size. The conditions noted are these: RCH-ACV (leukaemia line) NSD2 E1099K (9B) viability, CellTiter-Glo, 72 h; series mostly up to 44.9 µM.
Consider `C=C(C)C(=O)OC1CC2(C)OC(=CC2=O)C(=C)CC2OC(=O)C(=C)C12` (stereo not drawn), for which the Potency is 0.8 µM (active).
Then `O=C(NCCCc1ccccc1)c1cccc(-c2cc(O)c3ncccc3c2)c1`, with 12.9 µM (active).
For `Cc1sc2c(c1C)C(c1ccc(Cl)cc1)=N[C@@H](CC(=O)Nc1ccc(OCCOCCOCCOCCNc3cccc4c3C(=O)N(C3CCC(=O)NC3=O)C4=O)cc1)c1nnc(C)n1-2` (stereo partly drawn) the value was 4 nM (active) and 10.5 nM (active); for `CN(C)C(=O)COC(=O)c1cc(-c2ccc(C3CCNCC3)cc2)c2ccc(-c3ccc(C(F)(F)F)cc3)cc2c1`, 4.59 µM (active).
For `O=C(Nc1nc2cc(C(F)(F)F)cc(NC3CC3)n2n1)c1cccnc1` the value was 2.3 µM (active).
For the compound `CC(=O)NC[C@H]1CN(c2ccc(N3CCSCC3)c(F)c2)C(=O)O1`, the Potency entry was “inactive”.
Then `CC[N+]1(C/C2=C/CCCCCC2)CCC(NC(=O)C2c3cc(Cl)ccc3Oc3ccc(Cl)cc32)CC1` (stereo not drawn), with 23 µM (active); and `CC(C)/C=C1\NC(=O)C(C(C)C)n2c1nc1ccccc1c2=O` (stereo not drawn), with “inactive”.
Regarding `C=C(C)C(=O)OC1CC(CO)CCC/C(CO)=C/C2OC(=O)C(=C)C21` (stereo not drawn), the Potency is 2.53 µM (active).
Consider `CC(C)(C)Oc1ccc(OCC2Cc3ccccc3CN2C(=O)c2cccc3ccccc23)cc1` (stereo not drawn), for which the Potency result was “inactive”.
For `Cc1nc2ccc(-n3ncc(C(=O)c4cc5ccccc5[nH]4)c3N)cc2[nH]1` the value was 3.25 µM (active) and 2.63 µM (active).
Then `C=C1CC[C@@H]2[C@](C)(CO)[C@H](O)CC[C@@]2(C)[C@@H]1CC(=O)C1=CCOC1=O`, with “inactive”.
For `CC(C)NCCCn1c(Sc2cc3c(cc2I)OCO3)nc2c(N)ncnc21` the value was 0.365 µM (active).
`Cc1ccc(C(C)C)c(O[C@@H]2O[C@H](CO)[C@@H](O)[C@H](O)[C@H]2O)c1`: the Potency result is “inactive”.
Then `C=C1C(=O)O[C@@H]2/C=C(\CO)CC/C=C(/C=O)C[C@H](O)[C@@H]12`, with 7.28 µM (active).
Then `OC1C=C2C3CN(Cc4cc5c(cc43)OCO5)C2CC1O` (stereo not drawn), with 6.49 µM (active); and `CC1(C)CC[C@]2(C(=O)O)[C@H](O)C[C@]3(C)C(=CCC4[C@@]5(C)CC[C@H](O[C@@H]6O[C@H](CO[C@@H]7OC[C@H](O)[C@H](O)[C@H]7O[C@@H]7OC[C@H](O)[C@H](O)[C@H]7O)[C@@H](O)[C@H](O)[C@H]6O)C(C)(C)C5CC[C@]43C)[C@@H]2C1` (stereo partly drawn), with 4.35 µM (active); and `C=C1CC2OC(=O)C(COC)C2C(OC(=O)/C(C)=C\C)CC2(C)OC1=CC2=O` (stereo not drawn), with 3.58 µM (active).
As for `Cc1ccc(-c2c(C(=O)CCl)n(CCCO)c3ncnc(N)c23)cc1`, the Potency was 20.5 µM (active).
Then `Cc1ccc(NC(=O)c2ccc(CN3CCNCC3)cc2)cc1Nc1nccc(-c2cccnc2)n1`, with 16.3 µM (active) and 14.8 µM (active); and `Cc1nc(C(=O)N2CCC[C@H]2Cc2nnc(-c3ccccc3)o2)c(-c2ccccc2F)s1`, with “inactive”.
Regarding `O=C1Nc2nc(-c3c(O)cccc3OCC3CC3)cc([C@@H]3CCCNC3)c2CO1`, the Potency was 5.78 µM (active).
For `O=S(=O)(NCc1ccccn1)c1ccc(Br)c2ccccc12`, the Potency entry is “inactive”.
For `C=C1C(=O)OC2/C=C(\COC(C)=O)CC/C=C(\C=O)CC(OC(=O)C(C)CC)C12` (stereo not drawn) the value was 3.17 µM (active); for `C[C@H]1CC[C@@]2(OC1)O[C@H]1CC3C4CC[C@H]5C[C@@H](O)CC[C@]5(C)C4=CC(=O)[C@]3(C)[C@H]1[C@@H]2C` (stereo partly drawn), “inactive”; for `CC(C)S(=O)(=O)Nc1ccc(F)c(C(=O)c2c[nH]c3ncc(-c4cccnc4)cc23)c1F`, 4.09 µM (active).
On to `O=C(c1ccccc1)c1c(O)cc(O)cc1O[C@@H]1O[C@H](CO)[C@@H](O)[C@H](O)[C@H]1O`, for which the Potency result is “inactive”.
Then `Cc1cc(NC(=O)c2cccc(NC(=O)/C=C/CN(C)C)c2)ccc1Nc1nccc(-c2cccnc2)n1`, with 4.61 µM (active); and `COc1ccccc1S(=O)(=O)Nc1ccc2c(c1)CN(C)C(=O)N2`, with 1.83 µM (active).
For the compound `Cn1ccc(NC(=O)c2cc(Oc3ccc(C(=O)N4CCC4)c(F)c3)c3c(c2)OC(C)(C)C3)n1`, the Potency result was “inactive”.
Turning to `COc1cc2c(NC3CCN(C(C)C)CC3)nc(N3CCC(F)(F)CC3)nc2cc1OCCCN1CCCC1`, the Potency is 20.5 µM (active).
For `CN1c2c(nc(N)[nH]c2=O)NC[C@@H]1CNc1ccc(C(=O)N[C@@H](CCC(=O)O)C(=O)O)cc1` the value was “inactive”.
On to `CCc1cc(C(N)=O)ccc1-n1nc(C(C)C)c2c(-n3cnc(-c4cnn(C)c4)c3)ccnc21`, for which the Potency is 1.18 µM (active).
